This is a sample that favours compounds with a hit; in the whole collection about 6.2% have one here.
Lassa entry inh: inhibitors of Lassa virus binding or cell entry | Lassa virus pseudotype entry inhibition, cell reporter | Potency, µM (top dose mostly 37.9 µM), for inactives: at the highest dose activity change, negative = inhibition, most hits filed as inhibitors | 300,000 tested, 1.2% active | AID 540256; calls by dose curve; tested in HEK293 cells; note: potency is the fitted concentration of half-maximal effect; nearly all actives have a fitted effect of over 50% in size
Marburg entry inh: blocks Marburg virus binding to or entry into cells; Marburg virus pseudotyped entry inhibition, cell reporter; Potency, µM (highest dose often 37.8 µM), for inactives: at the top dose activity change, negative = inhibition, hits mostly inhibitors; 300,000 tested, 1.8% active; calls by dose curve; tested in HEK293 cells; note: potency is the fitted concentration of half-maximal effect
HCMV antiviral: human cytomegalovirus inhibition; activity change, negative = inhibition, % at 57.5 µM; AID 1259415; 410,000 tested, 4.5% active; HFF cells, HCMV-luciferase reporter, 72 h; hits give low values; in the data active = activity change below about -60%; inconclusive = no clear call, values can overlap the other calls; inactive = above about -39%
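Luciferase read-out from HCMV-luciferase-infected HFFs (MOI 1 PFU/cell) 72 h post infection at 37C; compounds added after 16 h cell attachment; activity normalized between buffer-only basal and Salinomycin (10uM) inhibitor controls.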
FMDV inh: antivirals against foot and mouth disease virus; FMDV antiviral cell-based qHTS; Potency, µM (titrated, usually from 57.9 µM), for the others: at the highest dose activity change, negative = inhibition, hits mostly inhibitors; 410,000 tested, 1.2% active; calls by dose curve; tested in HEK293T cells; note: read-out not given here; potency is the fitted concentration of half-maximal effect; nearly all actives have a fitted effect of over 45% in size
* hit, by the source's call; ? = inconclusive; . = not tested or not shown; ! = not confirmed by another sample; [ ] = another dose, or the depositor's remark. % is set by controls: 0 for no effect and ±100 for the full control effect.

SMILES | Lassa entry inh | Marburg entry inh | HCMV antiviral | FMDV inh
COc1ccc(/C=C/C(=O)c2ccc(O)cc2O)cc1 | . | . | . | 34%
CC(C)c1ccc(/C=C(\C#N)c2nc(-c3ccc(O)cc3)cs2)cc1 | 5%[46.1 µM] | . | -87* | -23%
CCOC(=O)c1cnc(SCc2nc(N)nc(Nc3ccc(C)cc3)n2)nc1N | ? | -26% | -88* | ?
COC(=O)C1=C(C)NC(C)=C(C(=O)OC)C(N2C(=O)CCC2=O)C1 (stereo unspecified) | . | . | -85* | .
CCOc1ccc(CCNC(=O)CSc2nnnn2-c2ccccc2)cc1OCC | -25%[46.1 µM] | 0%[46.1 µM] | -2 | -13%
Cc1ccc(C)c(NC(=O)c2cc(S(=O)(=O)N3CCCc4ccccc43)ccc2F)c1 | -29%[46.1 µM] | . | -62* | -27%
O=C1CSC2(C(=O)N(Cc3ccccc3F)c3ccccc32)N1c1ccc(F)cc1 (stereo unspecified) | -8%[46.1 µM] | . | -15 | ?
COc1cc(C(=S)N2CCCCC2)ccc1O | 10% | 15% | 22 | .
C[C@H](NC(=O)CSc1nc2c(cc1C#N)CN(C)CC2)c1ccccc1 | . | 18% | . | .
C#CC(=O)N(c1cccc(OC)c1)C(C(=O)NC1CCCC1)c1cccs1 (stereo unspecified) | ? | 2.9µM* | -101* | .
Cc1ccc(NNC(=O)C(O)(c2cccc(C(F)(F)F)c2)c2cccc(C(F)(F)F)c2)cc1 | ? | ? | -89* | ?
Cc1cc(/C=C2\SC(=O)N(C)C2=O)c(C)n1-c1ccc(O)cc1 | . | . | -69* | ?
CC(=O)c1ccccc1NC(C(=O)NC1CCCCC1)C(C)C (stereo unspecified) | . | . | 6 | .
CC(=O)c1cccc(NS(=O)(=O)c2ccc(NC(=O)N3CCCCC3)cc2)c1 | ? | 2.2µM* | -71* | ?
CCOc1cccc(=NC2CCCCC2)c2c(C)n(C)c(C)c12 | -25% | ? | -110* | 11µM*
CC(=O)Oc1ccc(N(C(C)=O)S(=O)(=O)c2ccc3ccccc3c2)cc1 | . | . | -71* | 10%
CN(Cc1ccccc1)[C@@H]1CC[C@@]23CCCN2C(=O)CCC[C@H]3[C@H]1Cc1ccccc1 | . | . | 30 | .
COc1ccc(-c2nc(-c3ccc(Br)o3)no2)cc1OC | . | . | -4 | 26%
COc1ccc(NC(=O)c2c(NCc3cccs3)sc3c2CCCCC3)c(OC)c1 | -3%[46.1 µM] | . | 0 | 16%
Cc1ccccc1C(=O)Nc1cccc(NC(=O)c2ccc(C(C)(C)C)cc2)c1 | ? | . | 12 | -18%
COc1cccc2c1C(=O)c1c(O)c3c(c(O)c1C2=O)CC(O)(C(C)=O)CC3OC1CC(N(C)C)C(O)C(C)O1 (stereo unspecified) | ? | ? | -98* | 1%
CCCC(C(=O)NC1CCCC1)N(Cc1ccc(F)cc1)C(=O)c1snc(C(N)=O)c1N (stereo unspecified) | ? | ? | 42 | -5%
CCOC(=O)CSc1nc2ccsc2c(=O)n1C1CCN(C(=O)OCC)CC1 | -17% | ? | 6 | 7%
Cc1cccc(NC(=O)c2nc[nH]c2C(=O)NCc2ccccc2)c1 | . | . | -61* | -12%
c1ccc(CNc2nc(CN3CCOCC3)nc3scc(-c4ccccc4)c23)cc1 | 2% | ? | 0 | -3%
SMILES | Lassa entry inh | Marburg entry inh | HCMV antiviral | FMDV inh
C/C(=N\NC(=S)Nc1cc(S(=O)(=O)N2CCOCC2)ccc1Cl)c1ccccc1F | ? | ? | -92* | 13µM*
Cc1ccc2[nH]c3c(=O)n(CC(=O)N(C)c4cc(Cl)ccc4C)ncc3c2c1 | 8%[46.1 µM] | . | -22 | 0%
O=C(C[n+]1cc(-c2ccc(Cl)cc2)n2c1CCC2)Nc1nc(-c2ccc(F)cc2)cs1 | . | 9% | -63* | -7%
Cn1c(=O)c2c(nc(N3CCOCC3)n2Cc2ccccc2Cl)n(C)c1=O | 0%[46.1 µM] | 2%[46.1 µM] | -9 | -1%
Cc1ccc(C)c(NC(=O)CSc2nccn2-c2cccc(C)c2C)c1 | ? | . | 12 | -25%
COc1ccccc1N(C)S(=O)(=O)c1ccc(C(=O)Nc2nc(C)cs2)cc1 | ? | 16µM* | -18 | 28µM*
CN(C)c1ccc(Nc2nc(N)c3ccccc3n2)cc1 | 0.89µM* | 0.63µM* | -30 | 7.1µM*
CN(C)S(=O)(=O)c1ccc(Cl)c(NC(=O)CN2CCN(Cc3ccc4c(c3)OCO4)CC2)c1 | . | . | -60* | ?
CC(C)CCn1c(SCc2ccc(Cl)cc2)nc2c1c(=O)[nH]c(=O)n2C | ? | -29% | 32 | .
CS(=O)(=O)N1CCc2cc(C(=O)Nc3ccc(Cl)c(C(F)(F)F)c3)ccc21 | ? | ? | -71* | -13%
Cc1c(C(=O)NCc2ccccc2C(F)(F)F)sc(=O)n1Cc1ccccc1C#N | . | . | -62* | -22%
c1ccc(-c2ccc(-c3cn4c(n3)CCC4)cc2)cc1 | 10µM* | 7.1µM* | -62* | ?
O=C(NCCCNc1ccnc2cc(Cl)ccc12)c1ccccc1F | . | . | -34 | -29%
Cc1ccc(NC(=O)C2CCN(c3nc4ccccc4[nH]3)CC2)cc1Cl | -19%[46.1 µM] | . | 0 | -4%
O=C(Nc1ccc(-c2nc3ccc(NC(=O)c4cccs4)cc3[nH]2)cc1)c1cccs1 | ? | ? | -84* | ?
COc1ccc2c(c1)CCC[C@]1(C)O[C@@H]1C(=O)c1ccccc1O2 | . | . | -19 | .
CC1(C)Nc2ccccc2C(=O)N1c1ccc(Br)cc1 | ? | -30% | 66 | 21%
Cc1ccc(NC(=O)CN(C)C(=O)c2cccnc2Nc2cccc(C(F)(F)F)c2)cc1 | . | . | -60* | -26%
COc1ccc(S(=O)(=O)Nc2cc3c(C(C)=O)c(C)oc3c3ccccc23)cc1 | ? | ? | -76* | 0%
COc1ccc(CN2CCN(C(C)=O)CC2)cc1OC1CCN(C(=O)c2ccc3[nH]c(C)c(C)c3c2)CC1 | . | . | . | -17%
COc1ccc(/C=N/NC(=O)c2ccc(CSc3nc(C)cc(C)n3)cc2)c(OC)c1OC | 14% | 5% | ? | -17%
C=CCn1c(SCC(=O)N2CCc3ccccc3C2)nc2sc(C)cc2c1=O | ? | ? | -8 | 22µM*
O=C(NCCCc1ccccc1)c1c(O)nc2sccn2c1=O | 14% | -9% | -64* | -3%
CCOc1ccccc1Nc1ccnc2cc(Cl)ccc12 | 10µM* | ? | ? | -26%
Cc1ccccc1C(=O)N(Cc1nc(-c2ccc(Cl)cc2)no1)C(C)C | ? | -27%[46.1 µM] | ? | ?
COc1cc(CCCN2C(=S)NC[C@@H]2c2ccccc2)cc(OC)c1OC | . | . | -99* | 62%

Screening results (PubChem)
